Source: PubChem BioAssay AID1347423 (Functional Genomics Laboratory (NCATS/FGL), 2020)
Among all 52,000 sequences or so, about 210 (0.4%) were called active. Many of the other results were omitted from the sample, so actives are more common in it than they were. A number with no mark means an inactive call.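 Rule for the calls: active = gene whose silencing raises cell survival under the drug, median off-target-corrected z-score across its silencing RNAs 2 or more; inactive = the rest.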

Test: Resistance to Poly (ADP-Ribose) Polymerase inhibitor: Gene Identification via Genome-wide siRNA Screen
Settings: mouse BRCA2 R2336H ES cells, olaparib, CellTiter-Glo viability; hits give high values
Summary of the method: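 Genome-wide siRNA screen (3 siRNAs/gene, 20 nM) in mouse ES cells carrying hypomorphic BRCA2 R2336H; olaparib 500 nM added 48 h post-transfection, CellTiter-Glo viability 72 h later. Normalized to plate-median negative control; MAD z-scores, gene median, seed-adjusted.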

Row | Sequence | z-score
1 | CCACCAGACUCAUAUUAACTT against LOC433501 | -0.496
2 | GGAGAUGAAGAGGUUGGUUTT against Olig3 | -0.366
3 | CCCUGACGAAGCCAUACAUTT against Bcor | -1.33
4 | GCUAAAAGGUAAGUACUUCTT against AB041803 | 0.00857
5 | GGAGAUGACGUGAAAACAATT against Srf | 1.93
6 | GCGGCAGAUCUUCGAUUUCTT against 2610200G18Rik | -0.616
7 | CCAUCUGAUUUCUUUCCAGTT against MGC78233 | -0.642
8 | GCAAGUAUUAAGUAUGACGTT against Vps13c | 0.194
9 | GCUUUAGAUACGUGAUUAGTT against 5830417C01Rik | -1.26
10 | GGCCUUUCUGGAGAAGAUGTT against Stfa3 | -0.717
11 | CCCAUGUUCGAUGGGAAAGTT against Adprt1 | 0.293 (active)
12 | CGAUAAACUGGAUACCACUTT against A430083B19Rik | -0.3
13 | GGCUUAUGUCCCAAAGCUATT against Nexn | 1.35
14 | CGUAUCAAACAGGAAAUGGTT against Arid5b | 1.02
15 | GGGCAUCAGCAUUUGGUCATT against Pparbp | 1.17
16 | GGGUUUUGUGUAAAAGGUUTT against Olfr584 | 1.72 (active)
17 | GGGAGCUCCAUUUAAAUUATT against A230103N10Rik | 0.137
18 | GCAAAAAUUAUGCAGAGCATT against Olfr1443 | 2.55
19 | GCCAGUGAGGCUACUUUCATT against Myo18a | -0.423
20 | GGCAAAGAUCGCAUCUUAATT against Eif2c2 | 0.222
21 | CGGUGAAAAACCUAUGUAUTT against 1700028P14Rik | 0.894
22 | GCACCUUAAAAAUGAAGAUTT against D12Ertd551e | -0.616
23 | GGAUUUCGACAAUAUGAAGTT against Chrnb2 | 2.24 (active)
24 | GGAGCAAAUCCAGAGCAACTT against Actr8 | 2.88 (active)
25 | GGAAGUUUCUGAAUGCUGUTT against Klrd1 | 2.01 (active)
26 | GGAACAUCAGGUGCAUGUGTT against Pkd1 | 1.9
27 | GCAUGAUUUAGAUCGAGUATT against Uqcrfs1 | -1.17

Row | Sequence | z-score
28 | CGUCUCAACAGAGUUGGAGTT against Hrmt1l1 | 0.151
29 | GGCAUAAAGUUGUUUACAGTT against 3110006P09Rik | 3.24 (active)
30 | CGAUGAAAUCAUCACUAUCTT against Cyfip1 | -0.619
31 | GGUCAUAGGUACGUAUCCGTT against 6430529G09Rik | -0.0313
32 | GCUAGGAAGAGAGUGAUCUTT against Alg1 | -0.838
33 | CCACUUUUUUAGAUCCCUGTT against AA960436 | -0.149
34 | CCCAUUAUUGGCACUACAATT against LOC434285 | -0.98
35 | GGAUUGUGCUGUGAAACAUTT against Pilrb | -1.98
36 | GGUGCUAGUGUAUGAAUUATT against 9830109N13Rik | 2.24
37 | CCAGUUACGUUAAAAGCUUTT against D1Bwg0491e | 0.00475
38 | GGGAAAUGGCUCAUACUGGTT against 2210010C04Rik | -0.608
39 | GGCCAAGCUGAUCAAUAUATT against Oprd1 | -0.0592
40 | GGUGGGAAUGGGAAUCAGUTT against Akr1e1 | 1.57
41 | GCUACGGAACAAUCACAGCTT against Jarid1d | 0.15
42 | GGUACUGGAGAAAGUCAAGTT against Pik4cb | 0.097
43 | GGCCAAUGAUGAUAACAAATT against Catnd2 | 0.564
44 | GGCUCAUCAAAGGAAGAAATT against Araf1 | 1.44 (active)
45 | CCAAGGGAAGAUUCAAAUUTT against D930031B21Rik | -1.19
46 | GGCACAUGCCCUUUUCUACTT against Cog1 | 0.266
47 | CCAGUCCUACUUAGCAAAGTT against BC046404 | 1.34
48 | GCAACAUUAGGAUUUAUAGTT against 1110032E23Rik | -0.366
49 | GGUGUUCGGUGUCCUGGAATT against Pctp | -1.75
50 | GGUUAAAGAAGCCAUGAAATT against Olfr480 | 1.26
51 | GCCUGCUCUUGAAGGAUAATT against Ptpn9 | 1.13 (active)
52 | GGAUGCUACGUUCUGCUAGTT against Bcat2 | -0.76
53 | GCACCCGGCACUAGAAAAATT against Shoc2 | 0.638
54 | CGACUUCAUAAUUAUGCAATT against Als2 | 0.307

Row | Sequence | z-score
55 | GCAAGCAGAUCUGAUAUCATT against 2700050F09Rik | 4.76 (active)
56 | GGAGGAGUUGCACCUCAUCTT against Pctk3 | 0.655
57 | GCUGAAAUACCACUCUCCGTT against Chl1 | -1.28 (active)
58 | GCCCUCAGGUGGUUCUUAATT against C030036P15Rik | -1.76
59 | GGUUAUUAAGAGCACUUUCTT against Catsper3 | -0.553
60 | GGACAUGACCAAAAGGCUGTT against 3110006P09Rik | 2.27 (active)
61 | GUCCAUCAGCAGCUCAAUGTT against Ifna5 | -0.126
62 | GAUUCCACGCCAAUUCAUCTT against Ccl3 | -1.53
63 | GGCAUUCUUAUAAAGAAACTT against Ube2q | 3.88
64 | GGAUGUGGCUGCUUUGAAGTT against Wbscr27 | 0.123
65 | CCUUCAUUUAUUCUACGAGTT against LOC244556 | 0.476
66 | CGUGUAAAAGCCGGAUUGATT against 1500015L24Rik | 0.909
67 | GGUUCACCUGUCAAGUGGATT against Hfe | 0.781
68 | GCAACAGGUUAGCGAAACCTT against Bid3 | 0.43 (active)
69 | GGGUGAAAAGCAUUUCUGUTT against MGI:1923902 | 1.38
70 | CUAGUAGGGUCAGAAUUUUTT against Olfr329 | 2.11
71 | CGAAAGUUACUCAUAGAGATT against Itga6 | 0.364 (active)
72 | CCAUGGAGAAUCAUGACAGTT against Slfn1 | 0.281
73 | CCUAAAUUCGGUUUGAAUCTT against Fath | 2.74 (active)
74 | GGGUUUCUGUUAAUCCACATT against Hist1h3g | -1.25
75 | GGUGGUGUUUCAUAAGAUGTT against Rragc | 0.792
76 | GGAGAUGUGUGCUAUGUGGTT against Gzmb | -1.14
77 | GGAUUGAGCUACAAGAAUATT against E330016A19Rik | -0.0566
78 | GCUUGGAAGACUGUAAACUTT against 4921521K07Rik | 0.958
79 | GGCUGUUUGUGGUAUAGGUTT against Lrrc3 | 1.52
80 | CGGCCUGUUAUAAACCUGCTT against 4933409K07Rik | -0.131
81 | GGUUUCUCUCUACGCUAUGTT against Nrp2 | 1.81

Row | Sequence | z-score
82 | GCAUGCAUGAUGGAUCUUCTT against Gabrb1 | -2
83 | AACAGCAUCUUUGUGGUCCTT against Ins1 | -0.451
84 | CCAUGAUGAUAAUCUGAAUTT against B930090D16Rik | 0.709
85 | GUAUGAUGCACUCCAGUUGTT against Hdac8 | -1.38
86 | CCUUGUACACGGAUUGAAUTT against Itga6 | 2.44 (active)
87 | CGGUAUCUCAACUUUUACATT against Stra8 | 0.301
88 | CGUAGCAAUCUUGGUUGCUTT against Hoxa3 | 0.734
89 | GGAAGACAUGAAAUUGUUCTT against Psma3 | -2.92
90 | CCUACUUCCUCCAUUUAGGTT against 5033413D22Rik | 1.42
91 | GAUAUAAGGACUCUUUGAATT against 4732486J07Rik | -0.212
92 | GCCCGGUAAAGGUAUCCAUTT against Trp53bp1 | 1.78 (active)
93 | CCAGAAACAUACGAAGAUUTT against Khdrbs1 | 2.31 (active)
94 | GGAUGCUGUAACACUUUAUTT against Bcl6 | -1.71
95 | GGCGAAUUAUUGAAAACGUTT against Actr8 | 3.41 (active)
96 | GCUACAAAGCGAUGUUUCATT against Pola2 | -1.88
97 | GGCAAAAAAAACUGCUAUATT against Gpr128 | 0.0555 (active)
98 | CAAUAACAGCGAAACAUCCTT against Scn4b | 2.18
99 | GGGAGAAGAAGAUACACCATT against Usp47 | 2.16 (active)
100 | CCCUAGAAUGGGAAUGUCATT against C030022K24Rik | 0.313
101 | GGGAAGUCACUUUUGUUCCTT against Top2a | -1.25
102 | GGAGUGAUUAACCUAACUCTT against Crip3 | -0.183 (active)
103 | GCAUCUCACUCGUAAAGGUTT against 4732406D01Rik | -0.389
104 | GGCCUUGGGAAGGAAAGAGTT against Mospd1 | -1.74
105 | CGGCAGGAUGAAUGAGAUCTT against Bccip | 0.692
